Screens: PubChem, several laboratories
The list is not random: actives were taken first. Their share in the collection is about 2.2%.
M1 ag parental: M1 agonist counterscreen hit in parental CHO-K1 cells | Fluo-8 calcium fluorescence; scaled to maximal ATP response, vehicle zero | activation, % at 3 µM | 360,000 compounds, 0.48% hits | AID 602248; in the data active = activation above about 15%;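 also: untransfected CHO-K1 host cells lacking M1 receptor as counterscreen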
CHO-K1 Ca antag: nonselective inhibitor or artifact in parental CHO-K1 cells; ATP-induced calcium, Fluo-8 fluorescence; inhibition, % at 3 µM; 360,000 compounds, 0.6% hits;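 active = inhibition above a per-plate cutoff, the plate's mean sample inhibition plus 3 SD, cut at about 24% in these data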
TMEM16A act: mouse TMEM16A channel activation, primary screen; Q8BHY3; B-score at 10 µM; AID 623877; HEK293 TMEM16A/YFP-H148Q/I152L, iodide quench fluorescence; stronger effect = lower value; 340,000 compounds, 0.3% hits;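 active = fluorescence-ratio B-score plate-corrected deviation score at least 3 library SD below zero, with starting fluorescence score within 5 deviations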;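 also: channel opened by trigger with iodide after compound preincubation; score built on the fluorescence ratio of max minus min over baseline; more negative score means more quench and so TMEM16A activation or potentiation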
ANO1 block: mouse TMEM16A channel inhibition, primary screen; 310,000 compounds, 1.2% hits; HEK293 TMEM16A/YFP iodide influx fluorescence, ionomycin; normalized B-score (activity score, 25-100; higher = stronger inhibition) at 10 µM;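 active = ratio plate-corrected score three or more library SD toward inhibition, starting fluorescence score within five deviations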;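 also: score derived from kinetic fluorescence span divided by baseline fluorescence per well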
NTR1 ag: NTR1 (human) agonism | activation, % at 20 µM | 330,000 compounds, 0.17% hits | AID 493036 | NTR1-U2OS beta-arrestin-GFP spot imaging, agonist mode;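 active = activation at or above 40% of the spot to cytoplasm intensity ratio, with at least 20 cells analyzed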
Target sequence (P30989 whole entry, looked up): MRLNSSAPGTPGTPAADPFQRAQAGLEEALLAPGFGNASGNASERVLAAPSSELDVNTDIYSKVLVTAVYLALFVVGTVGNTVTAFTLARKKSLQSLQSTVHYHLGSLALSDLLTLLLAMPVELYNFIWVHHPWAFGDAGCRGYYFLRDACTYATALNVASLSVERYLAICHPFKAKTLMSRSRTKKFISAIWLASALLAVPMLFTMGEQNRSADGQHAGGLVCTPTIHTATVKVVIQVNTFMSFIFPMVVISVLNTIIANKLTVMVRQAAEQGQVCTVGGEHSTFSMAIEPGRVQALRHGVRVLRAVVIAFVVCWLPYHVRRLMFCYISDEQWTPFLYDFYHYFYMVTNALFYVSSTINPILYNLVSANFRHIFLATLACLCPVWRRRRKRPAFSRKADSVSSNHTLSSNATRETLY
M1 PAM parental: counter-screen for M1 PAMs: effect in parental CHO-K1 cells; ATP EC20, Fluo-8 calcium fluorescence; 0% at ATP EC20, 100% at ATP max; activation, % at 3 µM; 360,000 compounds, 0.02% hits; AID 602247;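 active = activation above the run cutoff, the mean activation of all test compounds plus 3 SD, cut at about 40% in these data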;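 also: peak over basal fluorescence ratio in a 140 s read after ATP addition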
TMEM16A reconf: TMEM16A (mouse) chloride channel inhibition, re-confirmation | shares compounds with ANO1 block | HEK293 TMEM16A/YFP-H148Q, iodide quench fluorescence; ionomycin added to raise cell calcium | inhibition, % at 10 µM | 2,300 compounds, 39% hits | AID 652189;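 active = mean duplicate percent inhibition, scaled so buffer wells are 0 and the reference blocker 100, over three buffer SD above buffer mean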
TMEM16A Ca cntr: calcium mobilization counter-screen hit for TMEM16A inhibitor series; shares compounds with ANO1 block; TMEM16A/YFP HEK293, Fluo4 calcium mobilization; calcium response (% of ionomycin), % at 10 µM; 2,300 compounds, 2% hits;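 active = duplicate-averaged calcium signal over 20% of the ionomycin maximum, relative to buffer baseline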;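 also: each well's signal is peak minus trough fluorescence divided by its pre-addition baseline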
YFP-HEK293 quench: counter-screen for TMEM16A inhibitors: effect in parental YFP-HEK293 cells; YFP ratio F(max-min)/F0 at 10 µM; shares compounds with ANO1 block; iodide YFP quench, ionomycin; 2,300 tested, under 10 active;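 active = yellow fluorescent protein signal ratio exceeding the buffer control mean by over 5 SD of those controls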;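 also: ratio is mean of duplicate wells from kinetic YFP trace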
ClC-1 rat inh: rat ClC-1 inhibition, TMEM16A specificity screen. AID 652236. CHO ClC-1-YFP, iodide influx fluorescence quench; iodide control reads 0, buffer control 100. shares compounds with ANO1 block. 2,300 tested, under 10 active. ratio percent, % at 10 µM;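 active = duplicate-mean ratio percent above the mean of iodide-only control wells, which defines zero, plus 5 of their SD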;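 also: higher percent means stronger block of ClC-1 iodide influx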
Hits are given with their value; n = inactive; x = no result given.

SMILES | M1 ag parental | CHO-K1 Ca antag | TMEM16A act | ANO1 block | NTR1 ag | M1 PAM parental | TMEM16A reconf | TMEM16A Ca cntr | YFP-HEK293 quench | ClC-1 rat inh
Cc1ccc(S(=O)(=O)N2CCC(=O)N([C@H](COCc3ccc(Cl)cc3Cl)Cc3ccccc3)CC2)cc1 | n | n | x | x | x | n | x | x | x | x
O=C(CCN1C(=O)C2CC=CCC2C1=O)Nc1nc(-c2ccc(F)c(F)c2)cs1 (stereo not given) | n | n | n | x | n | n | x | x | x | x
COc1ccccc1CC(=O)N(Cc1ccccc1)c1cccc(C)c1 | n | n | n | 100 | n | n | n | n | n | n
COc1ccc(-c2nc(C#N)c(N3CCc4ccccc4C3)o2)cc1OC | n | n | n | 100 | n | n | n | n | n | n
O=C(NNC1=C(C(=O)C(F)(F)F)CCC1)c1ccc(Br)cc1 | n | n | n | 100 | n | n | 16.0% | n | n | n
COc1cccc(OCc2cc(C(=O)N3CCC(c4ccncc4)CC3)no2)c1 | n | n | n | n | n | n | x | x | x | x
CC1=C(C(=O)N(C(C)C)C(C)C)CC(CC(=O)NCCN2CCOCC2)C(=O)N1Cc1ccc(F)cc1 (stereo not given) | n | n | x | x | x | n | x | x | x | x
Cc1cccc(CN2C(=O)N/C(=C/c3cc(C)n(-c4cc(C)ccn4)c3C)C2=O)c1 | n | n | n | n | n | n | x | x | x | x
C/C(=N\Nc1ccc(Cl)c(C(=O)O)c1)c1ccccn1 | n | n | n | n | n | n | x | x | x | x
COc1ccc(CNC(=O)c2ccc(N3CCCC3=O)cc2)cc1 | n | n | n | 100 | n | n | n | n | n | n
O=C1CC(O)(C(F)(F)F)Oc2c1ccc1ccccc21 (stereo not given) | 28 | n | n | 100 | n | n | 54% | 38% | n | n
COc1ccccc1N1CCN(c2ncnc3c2oc2ccccc23)CC1 | n | n | n | 100 | n | n | n | n | n | n
O=C(c1ccco1)N1CCCC(c2nc(-c3ccc(S(=O)(=O)NCc4ccccc4)cc3)no2)C1 (stereo not given) | n | n | n | 25 | n | n | 44% | n | n | n
